PubChem BioAssay AID2417 (National Center for Advancing Translational Sciences (NCATS), 2010)
Among all 140,000 compounds or so, about 4,300 (3.1%) were called active. Roughly 21% stayed inconclusive and do not appear here. For the sample, actives were picked, then their nearest neighbours and some compounds at random. Values without a mark were called inactive.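 The calls were made as follows: active = readout at or below -70, meaning at least 70% loss of cells showing the perinucleolar compartment, a nuclear body marking cancer cells; inconclusive = readout between -30 and a set limit; inactive = the rest.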

assay: High Content Assay for Compounds that inhibit the Assembly of the Perinucleolar Compartment; settings: PC3M PTB-GFP, PNC prevalence imaging, 16 h; at 10 µM; active compounds read low;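 also: plate controls were DMSO wells for no effect and camptothecin positive control wells for full effect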
Excerpt: High Content Assay for Compounds that inhibit the Assembly of the Perinucleolar Compartment NIH Chemical Genomics Center [NCGC] NIH Molecular Libraries Probe Centers Network [MLPCN] MLPCN Grant: MH082371-01A2 Assay Submitter (PI): Sui Huang, Northwestern University, Feinberg School of Medicine, Cell and Molecular Biology, Chicago, Illinois. The perinucleolar compartment (PNC) is a non-membrane-bound nuclear subdomain that is associated with but structurally distinct from the nucleolus. The PNC is a heritable trait, in which the number of PNCs per cell in daughter cells often mimics that of their mother cells. The PNC is heterogeneous in shape, is stable through interphase, disassembles during mitosis, and reassembles in early G1. The PNC is concentrated with newly synthesized RNA polymerase III (pol III) RNAs (MRP RNA, RNAse P H1 RNA, hY RNAs[hY1, 2, 5], Alu RNA, and SRP [7SL] RNA) and RNA binding proteins (nucleolin, PTB, CUG-BP, KSRP, Raver1, Raver2, and Rod). […] Extensive in vitro studies have shown that the PNC is unique to tumor cells and preferentially forms in tumor cells derived from solid tissues. Examination of cancer cell lines from various origins and malignant capacities has shown that PNC prevalence correlates with the malignancy of tumors and has the potential to be developed as a pan-cancer prognostic marker. […] Although the PNC is associated with a DNA locus and a handful of components have been identified, much remains to be investigated regarding the structure and function of the PNC and its mechanistic link to cancer. We have previously shown that PNC prevalence reduction is a valid strategy to identify compounds that can be used to study the structure and function of the PNC. It is necessary, however, to create a screening platform that is able to test a large number of compounds in an automated fashion. Here we report the development and robustness of an automated whole-cell phenotypic image-based screening assay that is capable of identifying such compounds.
PNC High Content Imaging Assay Procedure: 1. Cells at a density of 75-90% confluency in T175 flasks were harvested using 7 ml TrypLE Express cell dissociation reagent. After dissociation (5 minutes room temperature incubation) 10 ml of complete media was added to the TrypLE/cell suspension. The liquid was transferred to a 50 ml Conical tube and cells were pelleted at 1000 RPM for 5 min. Supernatant was removed and cells were resuspended to a final density of 150-200 cells/ul in complete media. 2. Cells were plated in 5 ul volume (750-1000 cells/well) into 1536 well Black uclear Aurora Low Base plates and allowed to recover and adhere at 37 C in a humidified 5% CO2 incubator for 4 hours. 3. After 4 hour incubation, compound libraries (23 nl of […] in columns 5-48) were transferred to the plates in duplicate using a 1536 well pintool. Camptothecin positive control (59 uM final) was added to column 2 and 1:3 dilutions of camptothecin was added to column 3. DMSO negative controls were present in columns 1 and 4. 4. After a 16 hour incubation in the 37 C incubator, cells were fixed by the addition of 4 ul of 6% EM grade paraformaldehyde (containing 0.1% triton X 100) directly to the cells. The plates were incubated at room temperature for 20 minutes. The liquid was removed using a 32 channel Kalypsys aspirator and the fixed cells were washed twice with 5 ul PBS followed by a final addition of 5 ul PBS containing 1 ug/ml Hoechst 33342. 5. Fixed plates were sealed and sotred at 4C until imaged. 6. Plates were imaged on an InCell 1000 automated microscope using a 20 x objective, a standard FITC filter set, no camera binning, and an exposure time of ~100-150 msec/well. 7. Data analysis. PNC prevalence was determined using the Multitarget analysis module from InCell Workstation software (V3.5 ) and analysis was run on a quad core workstation using the Incell Developer Toolbox (V1.7). […]

SMILES | activity change (PNC), negative = inhibition
C=CCn1c(O)c(/C=N/N2CCOCC2)c(=O)[nH]c1=S | 60.9%
CN(C)CC1CCCCC1OC(=O)c1ccc(Cl)c(Cl)c1 (stereo not given) | -10.5%
CN1CCN(c2cc(N3CCNCC3)ccc2[N+](=O)[O-])CC1 | 12.6%
O=C(CCCn1c(=O)[nH]c2cc(Cl)ccc2c1=O)N1CCC2(CC1)OCCO2 | 44%
CC1=C(C(=O)Nc2ccccc2)SCCO1 | -98% (active)
CC(C(=O)Nc1ccc(Cl)cc1Cl)N1CC=C(c2ccccc2)CC1 (stereo not given) | 38%
OC(CNC1CCCCC1)c1ccccc1 (stereo not given) | 38.6%
COc1ccc(-c2nc(CS(=O)CC(=O)N3CCC4(CC3)OCCO4)c(C)o2)cc1 (stereo not given) | -14.2%
CC(=NCc1ccc2c(c1)OCO2)c1c(O)[nH]c(=O)[nH]c1=O | -17.3%
CC(C)N(CC#CCC1(O)c2ccccc2-c2ccccc21)C(C)C | 48.8%
O=C1N=c2ccccc2=C/C1=C\c1c(O)[nH]c(=S)[nH]c1=O | -19.2%
Cc1ccnc(-n2c(C)cc(/C=C3\C(=O)NC(=S)N(C)C3=O)c2C)c1 | -11.7%
Cc1cccc(OP(=O)(Oc2cccc(C)c2)OC(c2ccccc2)C(F)(F)F)c1 (stereo not given) | -3.33%
O=C1NC(=O)N(c2ccc(F)cc2)C(=O)/C1=C/c1ccc2c(c1)CCCN2Cc1ccccc1 | -20.7%
c1cc2c(cc1CCNC1CCCCCC1)OCO2 | -119% (active)
Cc1ccc(Cn2c(C)c3cnn(CC(=O)N4CCC5(CC4)OCCO5)c(=O)c3c2C)cc1 | -100% (active)
CCCCCn1c(=O)c(C(=O)Nc2c(C)n(C)n(-c3ccccc3)c2=O)c(O)c2ccccc21 | -20.3%
Cc1ccc(-n2c(C)cc(/C=C3\C(=O)NC(=O)N(C)C3=O)c2C)cc1C | 23.8%
CCCCCn1c(=O)c(C(=O)NCc2ccccn2)c(O)c2ccccc21 | -112% (active)
CN(C)C(=O)Oc1cc(=O)n2c3c(cccc13)CCC2 | 23.5%
CCOC(=O)C(O)(c1ccc(N=Cc2ccccc2O)c(C)c1)C(F)(F)F (stereo not given) | -11.8%
Cc1ccc(-n2c(-c3ccc([N+](=O)[O-])cc3)nc3ccccc3c2=O)cc1 | -17%
CNC(=S)N/N=C1\C2CN3CCN(C2)CC1(c1ccccc1)C3 | -18.5%
Cc1ccc2c(c1)C1CN(C)CCC1N2C(=O)Cn1nnc(-c2ccccc2F)n1 (stereo not given) | -101% (active)
O=C1NC(=O)C(CCc2ccccn2)(Cc2cccc(Cl)c2Cl)C(=O)N1c1ccc(Br)cc1 (stereo not given) | -14.3%
